# Experimental data from PubChem BioAssay (NCATS).
# Inconclusive results are not listed. Entries that show only a call come without a potency. A number with no mark means an inactive call. Active and inactive are the calls of the source. The call rests on the fitted dose curve; in most records, active means well fitted cell-killing curve with a large enough effect; inconclusive means small, poorly fitted or top-dose-only effect, or effect the other way; inactive means flat fitted curve, though single readings scatter.
# Test system: Tov-21-G
# Test: Primary qHTS to identify gynecologic anti-cancer compounds using libraries of approved drugs and bioactive compounds (AID 1345084); further: nearly all actives have a fitted effect of over 55% in size
# Conditions: Gynecologic cancer cell panel viability, ATPlite luminescence, 48 h; series mostly up to 57.5 µM
# In short: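 Five-point cytotoxicity, 48 h drug exposure at 37 C, 5% CO2, on cells seeded 16 h beforehand. ATP content read by ATPlite luminescence.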
SMILES,Potency,"activity change, negative = cytotoxicity"
C[C@@H]1N[C@H]2N(C1=O)c1ccccc1[C@@]2(O)C[C@@H]1C(=O)N[C@@H](C)c2nc3ccccc3c(=O)n21,inactive,–
COC(=O)C1=CO[C@@H](O[C@@H]2O[C@H](CO)[C@@H](O)[C@H](O)[C@H]2O)[C@H]2[C@@H]1C=C[C@@]21C=C([C@H](C)O)C(=O)O1,inactive,–
CC(C)C(NC(=O)c1ccc2ccccc2n1)C(=O)NC(CC(=O)O)C(=O)COc1c(F)cccc1F (centres undefined),inactive,–
CC1CCCCN1S(=O)(=O)c1ccc(N2CCCC2=O)cc1 (centres undefined),inactive,–
COc1cc2c(cc1OC)N1C(=O)C[C@]34C=CCN5CC[C@@H]2[C@@H](CC3)[C@]514,inactive,–
C=C1CC2C(C)(CCC(=O)O)C(C(C)(C)O)CCC2(C)C2C(=O)OC(C)(C(=O)OC)C(=O)C12C (centres undefined),inactive,–
CCc1ccc(Cc2ccc3c(c2)[C@]2(OC3)O[C@H](CO)[C@@H](O)[C@H](O)[C@H]2O)cc1,inactive,–
OC[C@H]1O[C@@H](Oc2cc(O)c3c(c2)O[C@@H](c2ccc(O)cc2)[C@H](O)C3)[C@H](O)[C@@H](O)[C@@H]1O,inactive,–
CC[C@@](C)(Nc1ccnc(-c2c[nH]c3ncccc23)n1)C(=O)NCC(F)(F)F,inactive,–
CC1=C(C(=O)O)/C(=C/CO[C@@H]2O[C@H](COC(=O)/C=C/c3ccc(O)cc3)[C@@H](O)[C@H](O)[C@H]2O)C(O)C1 (some centres undefined),inactive,–
C[C@H](CCC(=O)O)[C@H]1CC[C@H]2[C@@H]3C[C@H](O)[C@@H]4C[C@H](O)CC[C@]4(C)[C@H]3CC[C@]12C,inactive,–
CC1CC[C@]2(C(=O)O)CC[C@]3(C(=O)O)C(=CCC4[C@@]5(C)CC[C@H](O[C@@H]6O[C@H](CO)[C@@H](O)[C@H](O)[C@H]6O)C(C)(C)C5CC[C@]43C)C2C1C (some centres undefined),inactive,–
CC(=O)N[C@@H](C(=O)O[C@H]1CCC(C)(C)[C@@H]2CCC3=C(COC3=O)[C@@]12C)C(C)C,inactive,–
CC1OC2OC(=O)C3(C)CC4=C(CO)C5=C(CC(=O)C4(C)C(C1=O)C23)C(C)(C)OC(=O)C5 (centres undefined),inactive,–
CC1(C)CC2=C3C=CC4C5(C)CCC(O)C(C)(C)C5CCC4(C)C3(C)CCC2(C)C(O)C1 (centres undefined),inactive,–
COc1cc(O)cc(C)c1C(=O)O[C@H]1[C@@H](OC(C)=O)[C@H](n2ccc(=O)[nH]c2=O)O[C@@H]1CO,inactive,–
Fc1ccc2nc(CCC#Cc3ccccn3)cn2c1,inactive,–
C=C[C@H]1C(O[C@@H]2O[C@H](CO)[C@@H](O)[C@H](O)[C@H]2O)OC=C2C(=O)N3CCc4c([nH]c5ccccc45)C3CC21 (some centres undefined),inactive,–
O=C1NC(=O)C(c2cn(-c3ccccc3)nc2-c2ccc(F)cc2)N1 (centres undefined),inactive,–
CC(=O)OC1C(O)C2C(C)C3=CC(=O)OC3(O)CC2C2(C)CCCC(C)(CO)C12 (centres undefined),inactive,–

SMILES,Potency,"activity change, negative = cytotoxicity"
O=C(NCc1cccc(O)c1)Nc1nc(-c2ccncc2)cs1,inactive,–
CC1(O)CCCC2(C)C1CCC13CC(CO)C(CCC12)C3 (centres undefined),inactive,–
CC1=CC2C(CC1OC1OC(CO)C(O)C(O)C1O)C(C)CC(=O)C2C(C)C (centres undefined),inactive,–
CC(=O)O[C@@H]1C[C@@H](OC(C)=O)C(C)(C)/C=C/[C@H](C)[C@H](OC(C)=O)[C@@]2(O)C[C@H](C)[C@H](OC(=O)c3ccccc3)[C@@H]2/C=C/1C,inactive,–
O=C(NCc1cccc(O)c1)c1cc2cc(F)ccc2[nH]1,inactive,–
COC1CC(O[C@H]2CC[C@@]3(C)C(CCC4C3[C@H](OC(C)=O)[C@@H](OC(=O)/C=C/c3ccccc3)[C@]3(C)C(C(C)=O)CC[C@]43O)C2)OC(C)C1OC1CC(OC)C(OC2CC(OC)C(OC3OC(C)C(OC4OC(CO)C(O)C(O)C4O)C(OC)C3O)C(C)O2)C(C)O1 (some centres undefined),–,6.44% [at 6.55 µM]
COc1cc(Br)c(S(=O)(=O)Nc2ccc(C(F)(F)F)c(O[C@@H]3CCN(C)C3)c2)cc1OC,inactive,–
COc1c2ccoc2cc2oc(CO[C@@H]3O[C@H](CO)[C@@H](O)[C@H](O)[C@H]3O)cc(=O)c12,inactive,–
COC(=O)C1=COC(O[C@@H]2O[C@H](CO)[C@@H](O)[C@H](O)[C@H]2O)[C@H]2[C@@H]1[C@H](OC(=O)CCc1ccc(O)cc1)C[C@]2(C)O (some centres undefined),inactive,–
COC(=O)N[C@H](C(=O)N1[C@@H]2CC[C@@H](C2)[C@H]1c1nc2ccc(-c3ccc4c(c3)C(F)(F)c3cc(-c5cnc([C@@H]6CCC7(CC7)N6C(=O)[C@@H](NC(=O)OC)C(C)C)[nH]5)ccc3-4)cc2[nH]1)C(C)C,inactive,–
CC(c1ncncc1F)C(O)(Cn1cncn1)c1ccc(F)cc1F (centres undefined),inactive,–
O=C(OC[C@H]1O[C@H](O[C@]2(CO)O[C@H](CO)[C@@H](O)[C@@H]2O)[C@H](O)[C@@H](O)[C@@H]1O)c1ccccc1,inactive,–
CC(C)(C)c1ccc(S(=O)(=O)Nc2ccc(Cl)cc2C(=O)c2cc[n+]([O-])cc2)cc1,inactive,–
CC(CO)C1CCC2(C)CC3C(CO)CC(O)C3C(C)(O)C/C=C/12 (centres undefined),inactive,–
CC12CCC3c4ccc(O)cc4CCC3C1CC(OC1OC(C(=O)O)C(O)C(O)C1O)C2O (centres undefined),inactive,–
CCNCc1nc2c(N)nc3ccccc3c2n1CC(C)(C)O,inactive,–
OC[C@H]1O[C@@H](OCCc2ccccc2)[C@H](O[C@@H]2OC[C@](O)(CO)[C@H]2O)[C@@H](O)[C@@H]1O,inactive,–
COc1cc(C2Oc3c(OC)cc(CCCO)cc3C2CO)ccc1O[C@H]1O[C@H](C)[C@@H](O)[C@H](O)[C@@H]1O (some centres undefined),inactive,–
COc1cc2c3c(cc4ccccc4c3c1O)NC2=O,inactive,–
